Only a selection was taken, and hits are over-represented in it overall.
miR-122 inh – miR-122 suppressors via Renilla sensor increase, primary screen, cell-based, Huh7 psiCHECK-miR122, Renilla luciferase, single point. 48 h. activation, % at 12.5 µM. 340,000 compounds, 0.14% hits. AID 623901, 2012;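 active = mean activation of 30% or more, with every replicate also reaching 30%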;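 also: 0% = median of neutral control wells and 100% = median of positive control wells; higher luciferase signal means stronger suppression of miR-122 activity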
Numbers without * were called inactive.

How did CC(C)CC#Cc1cnc2c(c1)C(=O)N([C@H](C)CO)C[C@@H](C)[C@H](CN(C)C(=O)Cc1ccccc1)O2 do in these assays?
miR-122 inh: 6.1

What do the screens show for `C[C@H](CO)N1C[C@H](C)[C@H](CN(C)Cc2ccncc2)Oc2ncc(-c3cncnc3)cc2C1=O`?
miR-122 inh: -6.3

Results for CC(=O)Nc1ccc(S(=O)(=O)Nc2cccc(-c3nc4ccccc4o3)c2)cc1 ?
miR-122 inh: -137.7

Results for CCC(=O)N(C)C[C@H]1Oc2cc(-c3cccc(C#N)c3)ccc2S(=O)(=O)N([C@@H](C)CO)C[C@H]1C ?
miR-122 inh: 1.3

Results for CCC(=O)N1C[C@H](C)[C@H](OC)CN(C)C(=O)c2ccc(NC(=O)C3CCCCC3)cc2OC[C@@H]1C ?
miR-122 inh: 0.9

How did CCn1c(SCC(=O)Nc2ccc(N3CCOCC3)cc2)nnc1-c1ccc(OC)cc1 do in these assays?
miR-122 inh: -141.6

What do the screens show for `C[C@H](CO)N1C[C@H](C)[C@H](CN(C)Cc2ccncc2)Oc2ncc(C#Cc3ccc(F)cc3)cc2C1=O`?
miR-122 inh: -9.0

What do the screens show for `O=CN1CCN(C(=O)c2ccccc2F)CC1`?
miR-122 inh: 33.9*

Results for CO[C@@H]1CN(C)C(=O)c2cc(NC(C)=O)ccc2OC[C@@H](C)N(C(=O)c2ccccc2)C[C@@H]1C ?
miR-122 inh: -3.2

How did O=c1c2c3c(sc2nc2n1CCC2)CCCC3 do in these assays?
miR-122 inh: 32.0*

Results for Cc1cccc(NC(=O)Nc2ccc3c(c2)C(=O)N(C)[C@@H]2CC[C@@H](CC(=O)NCc4ccccc4Cl)O[C@H]2CO3)c1 ?
miR-122 inh: 55.0*

What do the screens show for `COC(=O)c1ccc2c(c1)C(C)(C)C(/C=C/c1ccc(OC)c(OC)c1OC)=[N+]2C`?
miR-122 inh: 40.4*

What do the screens show for `COc1cc(C(=O)Nc2ccc(S(=O)(=O)N3CCCCC3C)cc2)cc(OC)c1OC` (stereo unspecified)?
miR-122 inh: 46.3*

What do the screens show for `COCC(=O)N(C)C[C@H]1Oc2cc(C#CC3CC3)ccc2S(=O)(=O)N([C@H](C)CO)C[C@@H]1C`?
miR-122 inh: -1.6

How did C[C@H]1CN([C@@H](C)CO)S(=O)(=O)c2ccc(Br)cc2O[C@@H]1CN(C)C(=O)CC1CC1 do in these assays?
miR-122 inh: -11.5

Results for CN1C(=O)c2cc(NC(=O)NCc3ccccc3)ccc2OC[C@@H]2O[C@@H](CC(=O)NCC3CCCCC3)CC[C@@H]21 ?
miR-122 inh: -120.0

Results for C[C@H](CO)N1C[C@H](C)[C@@H](CN(C)Cc2ccccc2)Oc2cc(-c3cncnc3)ccc2S1(=O)=O ?
miR-122 inh: -1.5

Results for COc1ccc(-c2ccc3c(c2)O[C@H](CN(C)C(=O)c2ccccc2F)[C@H](C)CN([C@H](C)CO)S3(=O)=O)cc1 ?
miR-122 inh: 3.5

Results for C[C@H](CO)N1C[C@H](C)[C@H](CN(C)C(=O)C2CC2)Oc2ncc(C#CC(C)(C)O)cc2C1=O ?
miR-122 inh: 5.7

How did Cc1ccc(C(C)C)cc1S(=O)(=O)NC1CC(C)(C)NC(C)(C)C1 do in these assays?
miR-122 inh: -98.8

Results for C[C@@H]1CN([C@@H](C)CO)C(=O)c2cc(C#Cc3ccc(F)cc3)cnc2O[C@H]1CN(C)CC1CCOCC1 ?
miR-122 inh: 5.8

How did C[C@H]1CN([C@@H](C)CO)C(=O)c2cc(C#Cc3ccccn3)cnc2O[C@H]1CN(C)C(=O)CCN1CCCCC1 do in these assays?
miR-122 inh: 2.2

What do the screens show for `C[C@H](CO)N1C[C@H](C)[C@@H](CN(C)CC2CCOCC2)Oc2ncc(C#CCC3CCCC3)cc2C1=O`?
miR-122 inh: 0.1

How did C[C@@H]1CN([C@H](C)CO)C(=O)c2cc(Br)cnc2O[C@H]1CN(C)C(=O)NC1CCCC1 do in these assays?
miR-122 inh: 4.4

How did C[C@H](CO)N1C[C@H](C)[C@H](CN(C)Cc2cncnc2)Oc2ncc(C#C[C@@H](C)O)cc2C1=O do in these assays?
miR-122 inh: 3.7

What do the screens show for `Cc1noc(C)c1NC(=O)N(C)C[C@@H]1Oc2ncc(C#CCC(C)C)cc2C(=O)N([C@H](C)CO)C[C@H]1C`?
miR-122 inh: 8.2

How did CC(C)NC(=O)N(C)C[C@@H]1Oc2ncc(C3=CCCCC3)cc2C(=O)N([C@H](C)CO)C[C@H]1C do in these assays?
miR-122 inh: 4.4

How did CCCCCCCCCCn1c2c(c(=N)c3c1CCC3)CCC2 do in these assays?
miR-122 inh: 66.2*

How did C[C@H]1CN([C@@H](C)CO)C(=O)c2cc(C3=CCCCC3)cnc2O[C@H]1CN(C)CC1CCOCC1 do in these assays?
miR-122 inh: -5.4

What do the screens show for `C/C=C/c1ccc2c(c1)O[C@H](CN(C)C(=O)CC1CC1)[C@@H](C)CN([C@H](C)CO)S2(=O)=O`?
miR-122 inh: -10.6

How did CCn1c(CCNC(=O)c2ccc(OC)cc2)nnc1SCC(=O)Nc1ccccc1F do in these assays?
miR-122 inh: -119.7

High-throughput results from PubChem.
